Data from PubChem BioAssay AID1159580 (chemical genetic matrix, 2015).
Hit rate of the full screen: of about 5,500 compounds, about 2,000 (36%) were called active. Not shown: some 18% with an inconclusive outcome. This is one part of the list. A number with no mark means an inactive call. Rule as the data show it: active = normalized growth mostly below about 0.91 (no sharp cut-off); inconclusive = no clear call, values can overlap the other calls; inactive = mostly above about 0.92.

Assay: chemical genetic growth profiling, strain panel (AID 1159580);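 also: tested at 20 µM; growth read once vehicle control cultures reached saturation at 30 °C; 1 = growth at the plate median or of vehicle wells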
Conditions: S. cerevisiae deletion strains, growth OD

For `C=C1CC2C(CCC3(C)C(=O)CCC23)C2(C)C=CC(=O)C=C12` (stereo unspecified), which normalized growth (locus YAL021C, strain ccr4, stronger effect = lower value) is on record?
Its normalized growth is 0.958.

What about the normalized growth (locus YAL026C, strain drs2, stronger effect = lower value) of the same compound?
The normalized growth was 0.905 (active).

And the normalized growth (locus YAL030W, strain snc1, stronger effect = lower value)?
Its normalized growth is 0.949.

And the normalized growth (locus YBL061C, strain skt5, stronger effect = lower value)?
Its normalized growth is 0.928.

What about the normalized growth (locus YBR009C, strain hhf1, stronger effect = lower value) of the same compound?
Its normalized growth is 0.85 (active).

And the normalized growth (locus YBR023C, strain chs3, stronger effect = lower value)?
Its normalized growth is 0.941.

What about the normalized growth (locus YBR171W, strain sec66, stronger effect = lower value) of the same compound?
Its normalized growth is 0.92.

What about the normalized growth (locus YBR231C, strain swc5, stronger effect = lower value) of the same compound?
The normalized growth was 0.943.

And the normalized growth (locus YBR279W, strain paf1, stronger effect = lower value)?
The normalized growth was 0.963.

What about the normalized growth (locus YCL011C, strain gbp2, stronger effect = lower value) of the same compound?
The normalized growth was 0.935.

And the normalized growth (locus YCL016C, strain dcc1, stronger effect = lower value)?
The normalized growth was 0.983.

And the normalized growth (locus YCL069W, strain vba3, stronger effect = lower value)?
Its normalized growth is 0.927.

And the normalized growth (locus YCR088W, strain abp1, stronger effect = lower value)?
Its normalized growth is 0.947.

And the normalized growth (locus YDL005C, strain med2, stronger effect = lower value)?
Its normalized growth is 0.942.

What about the normalized growth (locus YDL040C, strain nat1, stronger effect = lower value) of the same compound?
The normalized growth was 0.941.

What about the normalized growth (locus YDR001C, strain nth1, stronger effect = lower value) of the same compound?
Its normalized growth is 0.936.

And the normalized growth (locus YDR069C, strain doa4, stronger effect = lower value)?
Its normalized growth is 0.944.

And the normalized growth (locus YDR137W, strain rgp1, stronger effect = lower value)?
Its normalized growth is 0.931.

And the normalized growth (locus YDR159W, strain sac3, stronger effect = lower value)?
Its normalized growth is 0.919.

What about the normalized growth (locus YDR195W, strain ref2) of the same compound?
The normalized growth was 0.945.

What about the normalized growth (locus YDR297W, strain sur2, stronger effect = lower value) of the same compound?
The normalized growth was 0.946.

What about the normalized growth (locus YDR334W, strain swr1, stronger effect = lower value) of the same compound?
Its normalized growth is 0.896 (active).

And the normalized growth (locus YDR335W, strain msn5, stronger effect = lower value)?
The normalized growth was 0.951.

What about the normalized growth (locus YDR392W, strain spt3, stronger effect = lower value) of the same compound?
Its normalized growth is 0.733 (active).

What about the normalized growth (locus YEL003W, strain gim4, stronger effect = lower value) of the same compound?
Its normalized growth is 0.912 (active).

And the normalized growth (locus YEL037C, strain rad23, stronger effect = lower value)?
The normalized growth was 0.917 (active).

And the normalized growth (locus YEL061C, strain CIN8 (second series), stronger effect = lower value)?
Its normalized growth is 0.922.

What about the normalized growth (locus YER015W, strain faa2, stronger effect = lower value) of the same compound?
The normalized growth was 0.939.

What about the normalized growth (locus YER016W, strain bim1, stronger effect = lower value) of the same compound?
Its normalized growth is 0.955.

What about the normalized growth (locus YER111C, strain swi4, stronger effect = lower value) of the same compound?
The normalized growth was 0.945.

And the normalized growth (locus YER155C, strain BEM2 (second series), stronger effect = lower value)?
The normalized growth was 0.946.

What about the normalized growth (locus YFR010W, strain ubp6, stronger effect = lower value) of the same compound?
Its normalized growth is 0.928.

And the normalized growth (locus YGL167C, strain pmr1, stronger effect = lower value)?
Its normalized growth is 0.928.

What about the normalized growth (locus YGL173C, strain kem1, stronger effect = lower value) of the same compound?
Its normalized growth is 0.95.

And the normalized growth (locus YGL227W, strain vid30, stronger effect = lower value)?
Its normalized growth is 0.874 (active).

What about the normalized growth (locus YGL240W, strain doc1, stronger effect = lower value) of the same compound?
The normalized growth was 0.95.

And the normalized growth (locus YGL253W, strain hxk2, stronger effect = lower value)?
Its normalized growth is 0.944.

And the normalized growth (locus YHR013C, strain ard1, stronger effect = lower value)?
Its normalized growth is 0.908.

What about the normalized growth (locus YHR027C, strain rpn1, stronger effect = lower value) of the same compound?
Its normalized growth is 0.93.

What about the normalized growth (locus YHR142W, strain chs7, stronger effect = lower value) of the same compound?
Its normalized growth is 0.905.

And the normalized growth (locus YJL092W, strain hpr5, stronger effect = lower value)?
Its normalized growth is 0.932.

And the normalized growth (locus YJL095W, strain BCK1 (second series), stronger effect = lower value)?
Its normalized growth is 0.952.

What about the normalized growth (locus YJL115W, strain asf1, stronger effect = lower value) of the same compound?
The normalized growth was 0.928.

What about the normalized growth (locus YJL129C, strain trk1, stronger effect = lower value) of the same compound?
Its normalized growth is 0.96.

And the normalized growth (locus YJL154C, strain vps35, stronger effect = lower value)?
Its normalized growth is 0.936.

And the normalized growth (locus YJL164C, strain tpk1, stronger effect = lower value)?
The normalized growth was 0.916 (active).

And the normalized growth (locus YJL166W, strain qcr8, stronger effect = lower value)?
The normalized growth was 0.962.

What about the normalized growth (locus YJL187C, strain SWE1, stronger effect = lower value) of the same compound?
The normalized growth was 0.939.

And the normalized growth (locus YKL160W, strain elf1, stronger effect = lower value)?
The normalized growth was 0.998.

What about the normalized growth (locus YKR026C, strain gcn3, stronger effect = lower value) of the same compound?
Its normalized growth is 0.939.

What about the normalized growth (locus YKR091W, strain srl3, stronger effect = lower value) of the same compound?
The normalized growth was 0.95.

And the normalized growth (locus YLL001W, strain dnm1, stronger effect = lower value)?
The normalized growth was 1.01.

And the normalized growth (locus YLL026W, stronger effect = lower value)?
The normalized growth was 0.936.

And the normalized growth (locus YLL041C, strain sdh2, stronger effect = lower value)?
Its normalized growth is 0.939.

What about the normalized growth (locus YLR027C, strain aat2, stronger effect = lower value) of the same compound?
Its normalized growth is 0.98.

What about the normalized growth (locus YLR221C, strain rsa3, stronger effect = lower value) of the same compound?
The normalized growth was 0.992.

And the normalized growth (locus YLR258W, strain gsy2, stronger effect = lower value)?
The normalized growth was 0.945.

And the normalized growth (locus YLR262C, strain YPT6 (second series), stronger effect = lower value)?
Its normalized growth is 0.925.

What about the normalized growth (locus YLR320W, strain mms22, stronger effect = lower value) of the same compound?
The normalized growth was 0.991.

What about the normalized growth (locus YLR342W, strain FKS1, stronger effect = lower value) of the same compound?
The normalized growth was 0.929.

And the normalized growth (locus YLR357W, strain rsc2, stronger effect = lower value)?
The normalized growth was 0.991.

And the normalized growth (locus YLR370C, strain arc18, stronger effect = lower value)?
The normalized growth was 0.937.

And the normalized growth (locus YLR384C, strain iki3, stronger effect = lower value)?
Its normalized growth is 0.925.

What about the normalized growth (locus YML120C, strain ndi1, stronger effect = lower value) of the same compound?
Its normalized growth is 0.96.

And the normalized growth (locus YMR058W, strain fet3, stronger effect = lower value)?
The normalized growth was 0.929.

What about the normalized growth (locus YMR125W, strain sto1, stronger effect = lower value) of the same compound?
The normalized growth was 0.989.

What about the normalized growth (locus YMR129W, stronger effect = lower value) of the same compound?
Its normalized growth is 0.928.

What about the normalized growth (locus YMR205C, strain PFK2, stronger effect = lower value) of the same compound?
Its normalized growth is 0.992.

And the normalized growth (locus YMR231W, strain pep5, stronger effect = lower value)?
The normalized growth was 0.946.

What about the normalized growth (locus YNL071W, strain lat1, stronger effect = lower value) of the same compound?
Its normalized growth is 0.883 (active).

And the normalized growth (locus YNL209W, strain ssb2, stronger effect = lower value)?
The normalized growth was 0.957.

What about the normalized growth (locus YNL248C, strain rpa49, stronger effect = lower value) of the same compound?
Its normalized growth is 1.

And the normalized growth (locus YNL322C, strain KRE1 (second series), stronger effect = lower value)?
Its normalized growth is 0.934.

What about the normalized growth (locus YNR049C, strain mso1, stronger effect = lower value) of the same compound?
The normalized growth was 0.932.

And the normalized growth (locus YOR001W, strain rrp6, stronger effect = lower value)?
The normalized growth was 0.881 (active).

And the normalized growth (locus YOR070C, strain gyp1, stronger effect = lower value)?
The normalized growth was 0.938.

What about the normalized growth (locus YOR080W, strain dia2, stronger effect = lower value) of the same compound?
The normalized growth was 0.934.

What about the normalized growth (locus YOR083W, strain WHI5, stronger effect = lower value) of the same compound?
The normalized growth was 0.994.

And the normalized growth (locus YOR106W, strain vam3, stronger effect = lower value)?
Its normalized growth is 0.969.

And the normalized growth (locus YOR265W, strain rbl2, stronger effect = lower value)?
The normalized growth was 0.948.

What about the normalized growth (locus YOR270C, strain vph1, stronger effect = lower value) of the same compound?
The normalized growth was 0.895.

And the normalized growth (locus YOR290C, strain snf2, stronger effect = lower value)?
The normalized growth was 0.941.

What about the normalized growth (locus YPL051W, strain arl3, stronger effect = lower value) of the same compound?
Its normalized growth is 0.988.

What about the normalized growth (locus YPL078C, strain atp4, stronger effect = lower value) of the same compound?
The normalized growth was 1.

What about the normalized growth (locus YPL106C, strain sse1, stronger effect = lower value) of the same compound?
Its normalized growth is 0.95.

And the normalized growth (locus YPL240C, strain hsp82, stronger effect = lower value)?
The normalized growth was 0.969.
